In PubChem BioAssay (NCATS) one finds Potency and outcome data, which are given here for 27 molecules.

Records with an inconclusive call do not appear. Active and inactive are the calls of the source. The call rests on the fitted dose curve; in most records, active means well fitted curve in the direction sought with a large enough effect; inconclusive means small, poorly fitted or top-dose-only effect, or another doubt; inactive means no such curve, though single readings can be large; an effect the other way counts as inactive or inconclusive.

Assay [1] addresses ATP-dependent 6-phosphofructokinase (Trypanosoma brucei brucei) (UniProt O15648). The assay is described as follows: qHTS Validation Assay to Find Inhibitors of T. brucei phosphofructokinase (AID 485368). A digest of the protocol:
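PFK-generated ADP was measured after 45 min at room temperature using ADP-Glo. The reaction contained 0.5 mM F6P and 0.1 mM ATP.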
On the technique in general: In qHTS, concentration-response curves come from the screen itself.

Assay [2] in a line: Quantitative high throughput screen for delayed death inhibitors of the malarial parasite plastid, 96 hour incubation (AID 488745). Further: series mostly up to about 29 µM; nearly all actives have a fitted effect of over 70% in size. A digest of the protocol: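 Decreased firefly luciferase luminescence indicates inhibited growth of reporter-integrated P. falciparum after two generations (96 h, 37 C, 5% CO2). Infected erythrocytes at 0.1% parasitemia, 2% hematocrit, in Albumax-supplemented RPMI 1640.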

A short description of assay [3]: Quantitative high throughput screen for delayed death inhibitors of the malarial parasite plastid, 48 hour incubation (AID 488752). Further: nearly all actives have a fitted effect of over 65% in size. Further: potency means the concentration at half of the fitted maximal effect. A digest of the protocol:
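One-generation (48 h) growth assay: a decrease in luciferase signal from an integrated reporter in P. falciparum-infected red cells (0.1% parasitemia, 2% hematocrit) after compound exposure at 37 C indicates parasite inhibition.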

The target of assay [4] is Thioredoxin reductase 1, cytoplasmic (Rattus norvegicus) (UniProt O89049). The assay is described as follows: qHTS Assay for Inhibitors of Mammalian Selenoprotein Thioredoxin Reductase 1 (TrxR1) (AID 488773). Further: nearly all actives have a fitted effect of over 40% in size. Further: potency means the concentration at half of the fitted maximal effect. As to conditions: Potency: inhibition. The method, boiled down: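 Inhibition is scored from the loss of NADPH fluorescence between first and last reads of an 8-min kinetic run. Selenite (400 uM) was the substrate, added after 15 min compound preincubation at room temperature.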

The target in assay [5] is Flap endonuclease 1 (Homo sapiens) (UniProt P39748). The assay is described as follows: qHTS Validation Assay for the Inhibitors of Human Flap endonuclease 1 (FEN1) (AID 488816). A digest of the protocol:
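qHTS format: compounds and 10 nM FEN1 incubated 15 min at room temperature before adding 50 nM substrate. Cleavage followed by reads at 0 and 15 min; normalized data fitted to a four-parameter Hill curve.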

Assay [6] addresses M-phase phosphoprotein 8 (Homo sapiens) (UniProt Q99549). The assay is described as follows: qHTS Validation Assay for Inhibitors for MPP8 Chromodomain Interactions with Methylated Histone Tails (AID 488949). Further: nearly all actives have a fitted effect of over 55% in size. Further: potency means the concentration at half of the fitted maximal effect. A digest of the protocol: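 Chemiluminescent proximity assay: histidine-tag capture via nickel acceptor beads, biotin peptide via streptavidin donor beads. Protein and peptide each at 50 nM, pH 7.4, with 30 min incubations at room temperature for complex formation, compound exposure and bead binding.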

Assay [7] has as its target Chromobox protein homolog 1 (Homo sapiens) (UniProt P83916). Put plainly: qHTS Validation Assay for Inhibitors of HP1-beta Chromodomain Interactions with Methylated Histone Tails (AID 488953). Further: nearly all actives have a fitted effect of over 50% in size. Further: potency means the concentration at half of the fitted maximal effect. The method, boiled down:
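AlphaScreen proximity signal from streptavidin donor and nickel chelate acceptor beads (final 10 ug/mL) after 30 min dark incubation. Compounds had 30 min at room temperature with preformed complex of 50 nM HP1-beta and 50 nM b-H3(1-18)K9me3 in PBS pH 7.4 with 0.01% Tween-20.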

Assay [8] deals with Methanococcus maripaludis chaperonin (MmCpn) (UniProt Q6LX38). The assay is described as follows: High-Throughput Screening for Modulators of Cytosolic Chaperonin Activity: MmCpn Primary Screen (AID 488978). A digest of the protocol: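 HTRF readout (320 nm excitation, 590/665 nm emission) of ADP generated by 50 nM MmCpn hydrolysing 30 uM ATP during 10 min at 37C; compound preincubated 5 min RT.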

In assay [9] the target is Thioredoxin reductase 1, cytoplasmic (Rattus norvegicus) (UniProt O89049). Put plainly: qHTS Assay for Substrates of Mammalian Selenoprotein Thioredoxin Reductase 1 (TrxR1) (AID 488772).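 Further: series mostly up to about 57 µM; a drop in NADPH fluorescence below the no-compound background marks a TrxR1 substrate.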 The method, boiled down: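 In this dual-purpose format, potential substrates are identified from the first fluorescence read after selenite addition, not from the 8-minute delta. Rat enzyme is preincubated with NADPH and then with compound at ~22 deg C.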

Assay [10] has as its target Transient receptor potential cation channel subfamily V member 1 (Homo sapiens) (UniProt Q8NER1). Put plainly: HTS Assay for Compounds that Act as Enhancers of the Vanilloid Receptor 1 (AID 488979). A digest of the protocol: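 Calcium influx kinetics via Fluo-8 (480/520 nm) in TRPV1-expressing cells, 2000/well cultured overnight at 35.5C. Compound-alone read 3 min (agonist phase), followed by EC20 capsaicin challenge for 2 min (enhancer phase).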

M-phase phosphoprotein 8 (Homo sapiens), sequence (Q99549 whole entry, looked up): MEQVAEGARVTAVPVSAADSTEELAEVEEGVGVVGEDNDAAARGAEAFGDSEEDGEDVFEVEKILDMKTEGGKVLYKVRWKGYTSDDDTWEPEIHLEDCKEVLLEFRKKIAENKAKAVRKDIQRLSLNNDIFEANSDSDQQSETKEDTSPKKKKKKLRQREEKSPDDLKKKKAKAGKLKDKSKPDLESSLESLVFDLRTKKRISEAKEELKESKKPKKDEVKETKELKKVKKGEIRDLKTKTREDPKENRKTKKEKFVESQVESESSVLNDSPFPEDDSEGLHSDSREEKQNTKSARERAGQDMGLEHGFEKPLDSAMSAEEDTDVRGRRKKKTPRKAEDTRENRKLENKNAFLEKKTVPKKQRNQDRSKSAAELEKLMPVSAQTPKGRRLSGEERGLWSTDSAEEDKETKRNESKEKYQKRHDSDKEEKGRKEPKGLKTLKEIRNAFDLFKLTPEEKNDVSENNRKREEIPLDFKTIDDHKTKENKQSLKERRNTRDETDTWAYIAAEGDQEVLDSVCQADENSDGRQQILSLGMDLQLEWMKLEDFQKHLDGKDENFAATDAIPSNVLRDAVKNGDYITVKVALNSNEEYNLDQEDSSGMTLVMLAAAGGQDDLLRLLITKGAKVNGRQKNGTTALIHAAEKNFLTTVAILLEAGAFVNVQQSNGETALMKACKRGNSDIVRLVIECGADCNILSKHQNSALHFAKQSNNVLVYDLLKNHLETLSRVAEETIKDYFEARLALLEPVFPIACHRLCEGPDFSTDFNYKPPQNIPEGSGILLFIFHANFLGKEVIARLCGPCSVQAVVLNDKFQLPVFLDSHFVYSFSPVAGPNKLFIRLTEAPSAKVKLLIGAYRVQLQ
Thioredoxin reductase 1, cytoplasmic (Rattus norvegicus), sequence (O89049 whole entry, looked up): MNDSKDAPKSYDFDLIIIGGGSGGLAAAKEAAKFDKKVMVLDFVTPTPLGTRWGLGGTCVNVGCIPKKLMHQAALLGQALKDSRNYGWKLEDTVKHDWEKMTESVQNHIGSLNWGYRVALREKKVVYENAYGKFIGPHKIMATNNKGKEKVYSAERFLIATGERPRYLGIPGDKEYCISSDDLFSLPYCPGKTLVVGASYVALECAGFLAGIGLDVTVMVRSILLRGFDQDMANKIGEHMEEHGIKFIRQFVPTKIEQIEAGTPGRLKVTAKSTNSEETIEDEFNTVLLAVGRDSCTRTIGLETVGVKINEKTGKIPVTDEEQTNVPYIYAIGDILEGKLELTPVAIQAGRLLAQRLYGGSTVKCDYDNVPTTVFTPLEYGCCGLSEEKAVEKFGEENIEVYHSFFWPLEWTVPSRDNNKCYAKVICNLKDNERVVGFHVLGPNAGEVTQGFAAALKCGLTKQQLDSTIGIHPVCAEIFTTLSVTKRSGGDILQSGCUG
Methanococcus maripaludis chaperonin (MmCpn), sequence (Q6LX38 1-543): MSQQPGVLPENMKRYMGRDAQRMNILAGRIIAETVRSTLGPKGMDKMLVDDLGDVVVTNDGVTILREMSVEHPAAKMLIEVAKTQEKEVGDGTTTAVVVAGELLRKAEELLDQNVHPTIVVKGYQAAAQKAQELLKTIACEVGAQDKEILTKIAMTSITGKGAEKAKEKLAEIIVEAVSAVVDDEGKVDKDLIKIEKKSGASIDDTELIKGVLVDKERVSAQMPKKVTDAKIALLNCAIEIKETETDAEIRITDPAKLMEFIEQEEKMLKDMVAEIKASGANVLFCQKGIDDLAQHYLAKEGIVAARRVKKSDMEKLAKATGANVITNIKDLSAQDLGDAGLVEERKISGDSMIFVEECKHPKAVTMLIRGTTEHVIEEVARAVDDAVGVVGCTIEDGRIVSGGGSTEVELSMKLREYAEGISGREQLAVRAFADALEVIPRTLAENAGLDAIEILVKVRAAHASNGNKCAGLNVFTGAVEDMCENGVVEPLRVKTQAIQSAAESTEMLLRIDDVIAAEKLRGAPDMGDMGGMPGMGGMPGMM
Chromobox protein homolog 1 (Homo sapiens), sequence (P83916 whole entry, looked up): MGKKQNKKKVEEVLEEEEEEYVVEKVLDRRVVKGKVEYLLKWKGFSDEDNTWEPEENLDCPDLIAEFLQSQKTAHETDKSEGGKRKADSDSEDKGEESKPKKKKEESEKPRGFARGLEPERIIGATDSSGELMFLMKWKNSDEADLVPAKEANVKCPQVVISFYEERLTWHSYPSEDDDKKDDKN
Flap endonuclease 1 (Homo sapiens), sequence (P39748 whole entry, looked up): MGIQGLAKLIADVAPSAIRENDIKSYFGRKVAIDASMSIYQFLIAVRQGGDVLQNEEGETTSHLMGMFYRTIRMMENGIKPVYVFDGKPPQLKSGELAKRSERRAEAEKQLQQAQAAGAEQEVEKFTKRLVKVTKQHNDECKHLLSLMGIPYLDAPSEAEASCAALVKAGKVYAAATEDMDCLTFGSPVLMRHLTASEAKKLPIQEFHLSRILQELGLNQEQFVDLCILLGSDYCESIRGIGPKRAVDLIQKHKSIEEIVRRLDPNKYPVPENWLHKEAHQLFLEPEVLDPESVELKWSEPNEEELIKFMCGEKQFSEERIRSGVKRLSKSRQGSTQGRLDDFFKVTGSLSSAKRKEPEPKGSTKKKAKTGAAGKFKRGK
Transient receptor potential cation channel subfamily V member 1 (Homo sapiens), sequence (Q8NER1 whole entry, looked up): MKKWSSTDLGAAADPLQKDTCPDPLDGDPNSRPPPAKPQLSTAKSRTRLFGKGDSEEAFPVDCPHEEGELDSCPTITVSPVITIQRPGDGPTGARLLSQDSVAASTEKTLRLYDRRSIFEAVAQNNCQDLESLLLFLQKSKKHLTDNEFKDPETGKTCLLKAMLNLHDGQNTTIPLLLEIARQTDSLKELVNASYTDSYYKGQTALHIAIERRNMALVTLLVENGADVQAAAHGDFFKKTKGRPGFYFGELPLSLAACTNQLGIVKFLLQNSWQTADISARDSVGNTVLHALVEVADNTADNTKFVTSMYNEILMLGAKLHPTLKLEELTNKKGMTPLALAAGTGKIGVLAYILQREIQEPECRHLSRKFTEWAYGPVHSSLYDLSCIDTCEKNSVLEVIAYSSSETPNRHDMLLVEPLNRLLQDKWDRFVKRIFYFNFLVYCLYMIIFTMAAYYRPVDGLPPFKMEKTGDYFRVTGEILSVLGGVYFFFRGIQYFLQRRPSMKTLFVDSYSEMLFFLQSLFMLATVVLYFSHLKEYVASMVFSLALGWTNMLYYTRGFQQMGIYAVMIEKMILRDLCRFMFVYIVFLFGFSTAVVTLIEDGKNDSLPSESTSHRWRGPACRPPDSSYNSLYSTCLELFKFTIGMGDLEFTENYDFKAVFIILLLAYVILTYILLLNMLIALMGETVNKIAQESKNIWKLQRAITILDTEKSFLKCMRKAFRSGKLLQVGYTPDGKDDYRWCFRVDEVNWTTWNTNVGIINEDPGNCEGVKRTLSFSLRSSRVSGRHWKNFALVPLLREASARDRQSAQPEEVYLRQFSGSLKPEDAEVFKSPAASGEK
ATP-dependent 6-phosphofructokinase (Trypanosoma brucei brucei), sequence (O15648 whole entry, looked up): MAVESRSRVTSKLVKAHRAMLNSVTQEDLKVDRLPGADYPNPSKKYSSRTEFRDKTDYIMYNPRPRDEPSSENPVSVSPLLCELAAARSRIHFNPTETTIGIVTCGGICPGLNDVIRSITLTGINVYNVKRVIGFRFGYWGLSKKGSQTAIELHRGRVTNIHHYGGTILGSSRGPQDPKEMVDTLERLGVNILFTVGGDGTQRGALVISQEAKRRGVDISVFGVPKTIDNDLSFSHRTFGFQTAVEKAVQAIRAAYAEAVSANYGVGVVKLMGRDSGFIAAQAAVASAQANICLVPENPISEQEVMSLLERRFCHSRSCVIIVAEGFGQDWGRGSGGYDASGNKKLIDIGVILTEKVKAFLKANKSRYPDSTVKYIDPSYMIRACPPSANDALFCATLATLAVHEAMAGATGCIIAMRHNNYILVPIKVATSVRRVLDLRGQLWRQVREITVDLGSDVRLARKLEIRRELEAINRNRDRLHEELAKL

Consider `CSC(=N)N`, for which the Potency entry in assay [1], in assay [2], in assay [3], in assay [4], in [5] and in assay [6] was “inactive” in each case. For the same molecule, the Potency result in assay [7] is “inactive”. Also, the outcome in assay [8] was inactive.
`CN1CC(O)C(O)C(O)C1CO` (centres undefined): the Potency result in assay [1], in [4], in assay [5], in assay [6] and in assay [7] was “inactive” each time. For the same molecule, the call in assay [9] and in assay [8] was inactive.
For `COC(=O)[C@H](NC(=O)c1cc(-c2ccccc2)nc2ccccc12)c1ccccc1`, the Potency entry in assay [1], in assay [3], in assay [4], in assay [5], in assay [6] and in [7] was “inactive” each time. Besides, the call in assay [9], in assay [8] and in [10] was inactive.
As for `O=c1oc(Cl)c(Cl)c2ccccc12`, the Potency entry in assay [1], in assay [3] and in assay [5] was “inactive” each time. For the same molecule, the molecule was classed as inactive in assay [9], in assay [8] and in assay [10].
As to `COc1cc2c(CCNC(C)=O)c[nH]c2cc1O`, the Potency result in assay [1], in [3], in assay [4], in assay [5] and in assay [7] was “inactive” throughout. For the same molecule, the molecule was called inactive in assay [9], in [8] and in assay [10].
For `CC(C)(C)NCC(O)COc1cccc2[nH]c(=O)[nH]c12` (centres undefined), the Potency result in assay [1], in assay [3], in assay [4], in assay [5], in [6] and in [7] was “inactive” each time. The call in assay [9], in assay [8] and in assay [10] was inactive.
As to `Nc1ccc(CCNc2ncnc3c2ncn3C2OC(CO)C(O)C2O)cc1` (centres undefined), the Potency entry in assay [1], in [3], in assay [4], in assay [5], in assay [6] and in assay [7] was “inactive” throughout. Further, the outcome in [9], in assay [8] and in assay [10] was inactive.
`NC/C=C\C(=O)O`: the Potency result in assay [1], in [3], in assay [4], in assay [5], in [6] and in assay [7] was “inactive” in each case. The outcome in [8] and in assay [10] was inactive.
Regarding `CCCCCCN(CCCCCC)C(=O)Cc1c(-c2ccc(F)cc2)[nH]c2ccccc12`, the Potency entry in [1], in assay [4], in assay [5], in assay [6] and in assay [7] was “inactive” each time. The Potency in assay [3] is 5.22 µM (active). The molecule was classed as inactive in assay [8] and in [10].
With `CC(N)=O`, the Potency result in [1], in assay [3], in assay [4], in assay [6] and in assay [7] was “inactive” each time. For the same molecule, the call in assay [9], in assay [8] and in assay [10] was inactive.
In the case of `O=C(O)/C=C/c1ccc(O)c(O)c1`, the Potency result in [1], in [3], in [4], in assay [5] and in [7] was “inactive” in each case. Besides, the call in assay [9], in [8] and in [10] was inactive.
`COc1ccc(C(=O)NCc2cccnc2)cc1C(=O)NCc1cccnc1`: the Potency result in assay [1], in assay [3], in assay [4], in assay [5], in assay [6] and in [7] was “inactive” each time. Further, the outcome in [9], in assay [8] and in assay [10] was inactive.
`NCCCCN=C(N)N`: the Potency result in assay [1], in [3], in [4], in assay [5], in assay [6] and in assay [7] was “inactive” throughout. In addition, the molecule was classed as inactive in assay [9], in [8] and in assay [10].
Turning to `COc1cc(C(O)CO)ccc1O` (centres undefined), the Potency result in assay [1], in assay [3], in [5], in [6] and in [7] was “inactive” throughout. Moreover, the result in assay [8] and in assay [10] was inactive.
Consider `CC(C)[C@@H]1CC[C@@H](C)C[C@@H]1P(=O)(c1ccccc1)c1ccccc1`, for which the Potency result in assay [1], in [4], in assay [5], in assay [6] and in assay [7] was “inactive” throughout. Also, the molecule was classed as inactive in assay [9] and in [8].
In the case of `CCCC(=O)NCCc1c2n(c3ccc(OC)cc13)CCCc1ccccc1-2`, the Potency result in [1], in assay [3], in assay [4] and in assay [5] was “inactive” each time. The call in [9], in [8] and in [10] was inactive. For the same molecule, the Potency is 28.2 µM (active) in assay [6] and 35.5 µM (active) in [7].
With `c1ccc2c(c1)CC(N1CCN(c3cccc4c3OCCO4)CC1)C2`, the Potency result in [1], in assay [3], in assay [4], in [5] and in assay [6] was “inactive” each time. Besides, the result in assay [9], in [8] and in assay [10] was inactive. Further, in [7], the Potency was 0.006 µM (active).
`NC1CONC1=O` (centres undefined): the Potency result in assay [1], in [3], in [4], in assay [5] and in assay [7] was “inactive” in each case. The result in assay [9], in [8] and in [10] was inactive.
As to `CC1CCN=C(N)S1` (centres undefined), the Potency result in [1], in [3], in assay [5], in assay [6] and in assay [7] was “inactive” in each case. For the same molecule, the outcome in assay [9], in [8] and in assay [10] was inactive.
Turning to `CCCn1c(=O)c2[nH]c(C3CCCC3)nc2n(CCC)c1=O`, the Potency result in assay [1], in assay [3], in assay [4], in assay [5], in [6] and in assay [7] was “inactive” in each case. Further, the molecule was classed as inactive in [9], in [8] and in assay [10].
In the case of `COc1ccc(-c2ccc(N)[n+](CCCC(=O)O)n2)cc1`, the Potency entry in assay [1], in assay [3], in assay [4], in [5] and in assay [7] was “inactive” each time. Further, the molecule was classed as inactive in assay [9], in assay [8] and in assay [10].
`O=c1[nH]c2ccccc2c2ccccc12`: the Potency result in assay [1], in assay [3], in assay [4], in [5], in [6] and in assay [7] was “inactive” each time. In addition, the molecule was called inactive in [9] and in assay [10].
As to `C=C1C[C@@]23CC[C@H]4[C@@](C)(CCC[C@@]4(C)C(=O)O)[C@@H]2CC[C@]1(O)C3`, the Potency entry in assay [1], in [4], in assay [5], in [6] and in assay [7] was “inactive” in each case. Also, the call in assay [9] and in assay [8] was inactive.
Turning to `O[Si](CCCN1CCCCC1)(c1ccc(F)cc1)C1CCCCC1` (centres undefined), the Potency entry in assay [1], in assay [4], in assay [5], in [6] and in assay [7] was “inactive” each time. The Potency in [3] was 0.117 µM (active). Besides, the molecule was called inactive in assay [9] and in [8].
Consider `c1ccc(C(NCCNC(c2ccccc2)c2ccccc2)c2ccccc2)cc1`, for which the Potency entry in assay [1], in assay [4], in assay [5], in assay [6] and in [7] was “inactive” throughout. Further, the molecule was classed as inactive in assay [9] and in assay [8].
As for `N=S(=O)(O)Cc1noc2ccccc12`, the Potency entry in assay [1], in assay [3], in assay [4], in assay [5], in assay [6] and in assay [7] was “inactive” each time. The call in assay [9], in assay [8] and in assay [10] was inactive.
Take `C=C1C(=O)O[C@@H]2[C@H]3O[C@]3(C)CCC=C(C)CC[C@@H]12`: the Potency result in assay [1], in assay [3], in assay [5], in [6] and in [7] was “inactive” throughout. Further, the molecule was called inactive in assay [9], in assay [8] and in [10]. Besides, the Potency in assay [4] was 16.8 µM (active).
